# Measured values as given in article PMC7862700, “An all-to-all approach to the identification of sequence-specific readers for epigenetic DNA modifications on cytosine”.
# Key:
# Assay in all cases: DAPPL (digital affinity profiling via proximity ligation, sequencing); 10 mM Tris-HCl pH 7.5, 50 mM NaCl, 1 mM DTT, 4% glycerol, room temperature, 30 min; GST-TFs on glutathione beads, 16-mer random dsDNA library, 0.1% formaldehyde crosslink after washing; high values mean tight binding
# Conditions in all cases: protein: recombinant; tags: N-terminal GST; dsDNA, one strand shown
# ELK1 = target: T1, ELK1 (Homo sapiens, UniProt P19419 1-428)
# T1 sequence: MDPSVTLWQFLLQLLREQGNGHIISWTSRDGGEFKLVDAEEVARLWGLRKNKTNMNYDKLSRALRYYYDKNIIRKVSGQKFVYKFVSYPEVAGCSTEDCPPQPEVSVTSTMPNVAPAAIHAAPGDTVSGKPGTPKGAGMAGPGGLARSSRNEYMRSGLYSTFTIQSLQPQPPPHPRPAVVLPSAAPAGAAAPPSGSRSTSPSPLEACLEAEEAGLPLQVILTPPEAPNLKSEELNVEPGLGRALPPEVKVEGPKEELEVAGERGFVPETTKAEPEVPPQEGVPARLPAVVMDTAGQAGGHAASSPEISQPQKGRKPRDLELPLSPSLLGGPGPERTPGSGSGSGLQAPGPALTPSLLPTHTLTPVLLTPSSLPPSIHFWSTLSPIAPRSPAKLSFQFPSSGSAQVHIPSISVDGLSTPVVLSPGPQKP
# In short: (§1)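 Beads coated with glutathione captured GST-fused human transcription factors that had been expressed in yeast, and the factors were then given DNA barcodes and pooled with a tag-only sample. The pools were incubated with 200 nmole of a random double-stranded 16-mer DNA library in Tris/NaCl/DTT/glycerol buffer for 30 min at room temperature, washed, crosslinked with 0.1% formaldehyde and proximity-ligated with BsaI/T4 ligase at 37 °C for 1 h. PCR amplification and Illumina NextSeq500 sequencing came last. Binding signal is each hexamer's read frequency for a factor divided by its frequency for the tag-only sample.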
# ERG = target: T2, ERG (Homo sapiens, UniProt P11308 1-479)
# T2 sequence: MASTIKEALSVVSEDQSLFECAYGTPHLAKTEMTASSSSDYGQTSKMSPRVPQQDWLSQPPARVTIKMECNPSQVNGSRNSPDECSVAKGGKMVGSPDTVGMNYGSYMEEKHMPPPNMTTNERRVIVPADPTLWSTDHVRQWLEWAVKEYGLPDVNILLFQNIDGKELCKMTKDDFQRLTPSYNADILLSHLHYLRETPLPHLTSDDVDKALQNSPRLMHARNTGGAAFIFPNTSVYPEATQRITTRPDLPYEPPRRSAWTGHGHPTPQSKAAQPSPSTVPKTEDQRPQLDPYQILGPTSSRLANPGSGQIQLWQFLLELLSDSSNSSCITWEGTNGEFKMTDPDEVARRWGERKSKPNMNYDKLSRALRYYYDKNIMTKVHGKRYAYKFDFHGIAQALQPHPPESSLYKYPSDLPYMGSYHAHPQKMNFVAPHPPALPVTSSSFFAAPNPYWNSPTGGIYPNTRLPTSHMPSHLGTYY
# In short: as §1
# EHF = target: T3, EHF (Homo sapiens, UniProt Q9NZC4 1-300)
# T3 sequence: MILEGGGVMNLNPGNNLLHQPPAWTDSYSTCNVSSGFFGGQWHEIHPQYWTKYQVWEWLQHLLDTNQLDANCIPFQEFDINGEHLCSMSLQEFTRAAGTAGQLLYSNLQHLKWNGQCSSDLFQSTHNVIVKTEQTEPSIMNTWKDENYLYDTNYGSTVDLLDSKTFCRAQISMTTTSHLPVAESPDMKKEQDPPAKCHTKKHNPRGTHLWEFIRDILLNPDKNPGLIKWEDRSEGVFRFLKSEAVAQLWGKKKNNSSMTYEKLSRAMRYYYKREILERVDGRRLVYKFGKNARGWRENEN
# In short: as §1
# SPIC = target: T4, SPIC (Homo sapiens, UniProt Q8N5J4 1-248)
# T4 sequence: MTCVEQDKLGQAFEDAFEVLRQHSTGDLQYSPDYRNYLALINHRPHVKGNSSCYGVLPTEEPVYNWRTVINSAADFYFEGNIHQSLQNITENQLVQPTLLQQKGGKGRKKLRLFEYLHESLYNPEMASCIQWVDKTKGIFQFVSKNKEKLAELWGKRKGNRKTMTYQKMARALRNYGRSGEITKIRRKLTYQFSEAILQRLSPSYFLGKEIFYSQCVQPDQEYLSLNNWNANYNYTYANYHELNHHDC
# In short: as §1
# ELF4 = ELF4 (Homo sapiens, UniProt Q99607 1-663)
# Chain of ELF4 (Q99607 whole entry): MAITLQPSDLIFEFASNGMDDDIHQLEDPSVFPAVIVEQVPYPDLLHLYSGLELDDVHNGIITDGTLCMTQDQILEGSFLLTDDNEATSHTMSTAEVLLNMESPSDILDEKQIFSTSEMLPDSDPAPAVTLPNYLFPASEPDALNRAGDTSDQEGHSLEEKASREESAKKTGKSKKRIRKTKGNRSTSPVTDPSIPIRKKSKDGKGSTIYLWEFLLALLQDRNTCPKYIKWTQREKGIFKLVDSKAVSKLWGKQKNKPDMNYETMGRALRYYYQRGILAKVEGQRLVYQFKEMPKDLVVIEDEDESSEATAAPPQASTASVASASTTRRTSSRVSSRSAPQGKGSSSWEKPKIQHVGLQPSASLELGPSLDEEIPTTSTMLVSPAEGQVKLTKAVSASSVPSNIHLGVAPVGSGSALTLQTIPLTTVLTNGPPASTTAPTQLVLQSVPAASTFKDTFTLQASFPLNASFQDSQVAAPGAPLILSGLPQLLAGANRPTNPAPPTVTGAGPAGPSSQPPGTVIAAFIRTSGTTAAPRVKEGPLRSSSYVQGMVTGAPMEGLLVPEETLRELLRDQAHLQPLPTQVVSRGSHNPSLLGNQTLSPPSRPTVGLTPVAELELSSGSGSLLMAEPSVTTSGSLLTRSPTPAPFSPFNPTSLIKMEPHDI
# In short: as §1
# ELK4 = target: T5, ELK4 (Homo sapiens, UniProt P28324-2 1-405)
# T5 sequence: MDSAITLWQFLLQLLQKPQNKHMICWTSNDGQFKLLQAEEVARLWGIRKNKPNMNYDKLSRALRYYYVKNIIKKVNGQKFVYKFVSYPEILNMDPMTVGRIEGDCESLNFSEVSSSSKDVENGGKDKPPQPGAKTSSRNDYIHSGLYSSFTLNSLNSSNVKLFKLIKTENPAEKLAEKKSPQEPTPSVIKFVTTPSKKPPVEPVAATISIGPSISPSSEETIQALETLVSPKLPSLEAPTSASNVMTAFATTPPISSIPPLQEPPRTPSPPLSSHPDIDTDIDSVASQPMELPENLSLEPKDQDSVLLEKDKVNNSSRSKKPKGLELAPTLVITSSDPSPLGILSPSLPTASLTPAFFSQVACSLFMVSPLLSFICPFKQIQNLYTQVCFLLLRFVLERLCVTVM
# In short: as §1
# ETV1 = ETV1 (Homo sapiens, UniProt P50549 1-477)
# Chain of ETV1 (P50549 whole entry): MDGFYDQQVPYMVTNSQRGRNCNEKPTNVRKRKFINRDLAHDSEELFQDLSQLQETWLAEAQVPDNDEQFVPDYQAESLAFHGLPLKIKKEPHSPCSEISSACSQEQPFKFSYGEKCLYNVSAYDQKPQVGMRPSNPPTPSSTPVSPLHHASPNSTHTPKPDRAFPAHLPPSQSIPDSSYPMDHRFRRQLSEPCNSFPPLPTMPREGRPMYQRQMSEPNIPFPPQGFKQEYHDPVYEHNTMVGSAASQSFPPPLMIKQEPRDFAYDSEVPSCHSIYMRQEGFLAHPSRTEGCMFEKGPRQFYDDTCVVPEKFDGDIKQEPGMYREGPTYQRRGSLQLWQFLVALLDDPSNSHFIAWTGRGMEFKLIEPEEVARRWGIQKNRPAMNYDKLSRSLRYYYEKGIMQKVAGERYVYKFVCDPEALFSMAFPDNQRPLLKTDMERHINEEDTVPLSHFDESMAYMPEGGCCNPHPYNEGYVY
# In short: as §1
# ETS2 = target: T6, ETS2 (Homo sapiens, UniProt P15036 1-469)
# T6 sequence: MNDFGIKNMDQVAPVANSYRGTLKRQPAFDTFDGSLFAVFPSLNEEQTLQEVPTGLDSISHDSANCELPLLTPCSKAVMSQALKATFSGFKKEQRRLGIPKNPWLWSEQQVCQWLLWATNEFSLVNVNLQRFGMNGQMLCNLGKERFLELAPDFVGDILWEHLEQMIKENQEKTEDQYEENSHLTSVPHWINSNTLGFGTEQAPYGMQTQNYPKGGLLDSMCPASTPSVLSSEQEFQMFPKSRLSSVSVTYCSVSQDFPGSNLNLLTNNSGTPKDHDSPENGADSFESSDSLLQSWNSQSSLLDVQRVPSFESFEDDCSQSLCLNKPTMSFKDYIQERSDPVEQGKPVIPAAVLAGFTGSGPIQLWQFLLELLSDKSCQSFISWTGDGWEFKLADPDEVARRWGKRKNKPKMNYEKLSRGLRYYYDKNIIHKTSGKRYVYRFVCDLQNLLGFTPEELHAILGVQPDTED
# In short: as §1
# SPDEF = target: T7, SPDEF (Homo sapiens, UniProt O95238 1-335)
# T7 sequence: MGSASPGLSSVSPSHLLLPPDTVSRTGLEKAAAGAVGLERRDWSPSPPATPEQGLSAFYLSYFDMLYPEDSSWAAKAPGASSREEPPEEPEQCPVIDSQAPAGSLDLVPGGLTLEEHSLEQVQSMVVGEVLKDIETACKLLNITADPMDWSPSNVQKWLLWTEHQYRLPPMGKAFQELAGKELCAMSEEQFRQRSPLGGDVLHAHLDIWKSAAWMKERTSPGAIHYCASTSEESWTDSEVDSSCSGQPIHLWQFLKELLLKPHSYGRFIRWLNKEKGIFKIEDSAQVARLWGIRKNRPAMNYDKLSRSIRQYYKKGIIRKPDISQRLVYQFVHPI
# In short: as §1
# ETV3 = target: T8, ETV3 (Homo sapiens, UniProt P41162-2 1-143)
# T8 sequence: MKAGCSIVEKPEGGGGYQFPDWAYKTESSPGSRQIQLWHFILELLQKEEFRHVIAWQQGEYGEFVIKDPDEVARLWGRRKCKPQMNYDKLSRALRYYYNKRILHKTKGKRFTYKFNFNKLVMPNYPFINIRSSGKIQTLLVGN
# In short: as §1
sequence,measurement,setting,value
GCTAAG,binding signal,ELK1,"1.08 fold enrichment (6-mer frequency, TF over GST control)"
same,binding signal,ERG,"1.01 fold enrichment (6-mer frequency, TF over GST control)"
same,binding signal,EHF,"1.05 fold enrichment (6-mer frequency, TF over GST control)"
same,binding signal,SPIC,"1.08 fold enrichment (6-mer frequency, TF over GST control)"
same,binding signal,ELF4,"1.06 fold enrichment (6-mer frequency, TF over GST control)"
same,binding signal,ELK4,"1.18 fold enrichment (6-mer frequency, TF over GST control)"
same,binding signal,ETV1,"1 fold enrichment (6-mer frequency, TF over GST control)"
same,binding signal,ETS2,"1.04 fold enrichment (6-mer frequency, TF over GST control)"
same,binding signal,SPDEF,"1.11 fold enrichment (6-mer frequency, TF over GST control)"
same,binding signal,ETV3,"1.04 fold enrichment (6-mer frequency, TF over GST control)"
